Results: PubChem BioAssay AID492998 (Southern Research Specialized Biocontainment Screening …, 2010)
The campaign covered roughly 2,300 compounds. About 550 (24%) were called active. A selection follows. Results with a measured potency or affinity are listed apart. Values without a mark were called inactive. The rule behind the calls is not given here.

Test: Vero E6 cell cytotoxicity, dose response, cytotoxicity control for non-replicating M. tuberculosis project, secondary assay (AID 492998);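 note: 100% = vehicle-treated cells and 0% = background wells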
Conditions: series mostly up to 20 µM; viability: at the top concentration

Row | SMILES | viability [%]
1 | Cc1ccc(S(=O)(=O)/N=C(\CCl)N2CCOCC2)cc1 | 96.7
2 | Cc1cc(CN(C)C)c(O)c(C2(C)CCCCC2)c1 | 106
3 | CCCCNC(=O)N1CCc2ccccc2C1 | 96.6
4 | CCOc1ccccc1OC(=O)c1cc2ccccc2oc1=O | 95.6
5 | Cc1ccc(NC(=O)C2CC2c2ccccc2)cc1 (centres undefined) | 97.4
6 | CN(/N=C/c1ccc([N+](=O)[O-])o1)c1ccccc1 | 114
7 | O=c1oc(-c2ccccc2[N+](=O)[O-])nc2ccccc12 | 92.6
8 | COc1ccc(OC)c(N2C(=O)NC(=O)/C(=C/c3ccc([N+](=O)[O-])s3)C2=O)c1 | 88.5
9 | CCC(=O)N1CCN(c2cc3c(cc2F)c(=O)c(C(=O)O)cn3CC)CC1 | 97.8
10 | O=C(COC(=O)c1ccccn1)Nc1cccc(Cl)c1Cl | 97.1
11 | CCOC(=O)C1CCCN(Cc2nc(Cc3ccccc3Cl)no2)C1 (centres undefined) | 110
12 | CCCCCOc1ccc(CSC2=NCCN2)cc1[N+](=O)[O-] | 78
13 | Cc1cc(Br)ccc1OCCCCN1CCC(C)CC1 | 98
14 | CCc1ccc(C(C)NC(=O)C2CCCO2)cc1 (centres undefined) | 109
15 | CCS(=O)(=O)c1ncc(Cl)c(C(=O)Nc2ccc(S(=O)(=O)N3CCC(C)CC3)cc2)n1 | 88.8
16 | Cc1ccc(-c2ccc(/C=N/NC(=O)CN3CCOCC3)o2)cc1[N+](=O)[O-] | 87.5
17 | O=C(Nc1ccc(S(=O)(=O)N2CCOCC2)cc1)c1ccc([N+](=O)[O-])s1 | 74.6
18 | CC1CCN(S(=O)(=O)c2cccc(C(=O)Oc3ccc([N+](=O)[O-])cc3)c2)CC1 | 101
19 | COc1cccc(NC(=O)c2ccc(Cn3cc([N+](=O)[O-])cn3)o2)c1 | 115
20 | CCN1CCN(Cc2cc(C(C)(C)C)c(O)c(C(C)(C)C)c2)CC1 | 98.1
21 | O=C(N/N=C/c1ccc(OC(=O)c2cccs2)cc1)c1ccccn1 | 100
22 | COc1cc(C2C3=C(CC(C)(C)CC3=O)OC(N)=C2[N+](=O)[O-])ccc1O (centres undefined) | 98.8
23 | CC(C)CCNCC(O)CON=C1c2ccccc2-c2ccccc21 (centres undefined) | 82.9
24 | O=C(O)c1ccc(NS(=O)(=O)/C=C/c2ccccc2)cc1O | 95.3

Row | SMILES | viability [%]
25 | O=C(N/N=C/c1ccc(Br)s1)c1ccccc1[N+](=O)[O-] | 79.6
26 | O=C(NNc1ccc([N+](=O)[O-])cc1)c1ccccc1Cl | 101
27 | CCOC(=O)N/N=C\c1ccc([N+](=O)[O-])s1 | 81.2
28 | CCCOC(=O)c1ccc(NC(=O)Cc2cccs2)cc1 | 109
29 | CCOc1ccc(NC(=O)CCC(=O)N/N=C/c2ccc([N+](=O)[O-])s2)cc1 | 78.7
30 | Cc1cccc(NCc2ccc([N+](=O)[O-])s2)c1 | 87.4
31 | Cc1ccc(C2=N/C(=C\c3cccnc3)C(=O)O2)cc1 | 106
32 | CCOC(=O)c1cc(COc2cc(Cl)cc(Cl)c2)on1 | 98.4
33 | O=C(c1cc2ccccc2o1)c1nc2c(n1O)CCCCC2 | 104
34 | Nc1cccn2c(-c3ccc(Cl)cc3)cnc12 | 101
35 | CC1(C(=O)OCC(=O)Nc2nnc(-c3ccccc3)o2)CC1(Cl)Cl (centres undefined) | 71.1
36 | CCOC(=O)C1CCCc2c1[nH]c1c(C(N)=O)cccc21 (centres undefined) | 106
37 | Cc1ccc(Oc2c(C(N)=O)cc([N+](=O)[O-])cc2[N+](=O)[O-])cc1 | 94.9
38 | COc1cc(/C=C/c2ccc3c([N+](=O)[O-])cccc3n2)ccc1OCC(=O)O | 99.9
39 | CCC1CCc2sc(C(=O)NNC(=O)c3ccncc3)cc2C1 (centres undefined) | 106
40 | CN(CCS(=O)(=O)c1ccc(Cl)cc1)Cc1cccnc1 | 85
41 | CC(=O)c1ccc(NC(=O)c2cc(CC(C)C)on2)cc1 | 106
42 | CC(C)(C)Nc1nc(NC(C)(C)C)nc(-n2ccnc2)n1 | 79.9
43 | O=C(NC(=S)Nc1ccc(F)cc1)C1CCCCC1 | 89.2
44 | COC(=O)COc1cccc(NC(=O)c2ccc(Cl)cc2)c1 | 106
45 | Cc1cc(OCC(=O)Nc2ccncc2)ccc1Br | 108
46 | Cc1cc(NC(=O)COc2ccccc2)ccc1Cl | 90.2
47 | O=C(NNC(=O)c1ncc(Cl)c(Cl)c1Cl)c1ccc(F)cc1 | 87
48 | Cc1cc(Br)ccc1OCC(=O)NNC(=O)C(=O)Nc1ccccc1 | 102

Row | SMILES | viability [%]
49 | CC(C)c1ccc(OCC(=O)NNC(=O)c2cnccn2)cc1 | 91
50 | O=C(Oc1cccnc1)c1ccc(Cl)c(Cl)c1 | 121
51 | CCc1ccc(NC(=O)C(=O)NNC(=O)COc2cccc(OC)c2)cc1 | 97.4
52 | CCc1ccc(OCC(=O)Nc2ccncc2)c(Br)c1 | 96.3
53 | Cc1cc2cc(CNC(=O)C3CCCC3)ccc2n1C | 105
54 | O=C(CCC1CCCCC1)NCc1ccc(F)cc1 | 105
55 | Clc1ccc(SCCCCN2CCNCC2)cc1 | 85
56 | O=C(NCC1CCCCC1)c1ccc([N+](=O)[O-])cc1 | 94.3
57 | CCCCOC(=O)c1ccc(NC(=O)c2nn(C)cc2Br)cc1 | 79.3
58 | O=C(NCCSc1ccccc1)c1ccc(Br)cc1 | 107
59 | Cc1ccc2cc(/C=N/NC(=O)[C@H](C)NC(=O)OC(C)(C)C)c(Cl)nc2c1 | 95.6
60 | CN1CC(=O)NC1=NC(=O)C12CC3CC(CC(C3)C1)C2 | 77.2
61 | Cc1cc(Br)ccc1OCCCCN1CCCCC1 | 80.3
62 | CCOC(=O)c1csc(NC(=O)COc2ccc(Cl)cc2Cl)n1 | 98.5
63 | CCOc1ccc(Cn2c(=O)oc3ccccc32)cc1 | 102
64 | CC1C/C(=N/N2C(=O)CSC2=S)CC(C)(C)C1 (centres undefined) | 96.3
65 | C/C(=N/NC(=O)c1ccncc1)C1=C(O)CC(C)(C)CC1=O | 107
66 | CC1=C(/C=C/C(C)=N\NC(=O)c2ccncc2)C(C)(C)CCC1 | 95.3
67 | C=CCNCC(=O)N1N=C(c2ccc3ccccc3c2)CC1c1ccc(OC)cc1 (centres undefined) | 76.9
68 | CCn1ccc(C(=O)Nc2cccc(Cl)c2)n1 | 99.4
69 | CCn1nnc(NC(=O)c2sc3ccccc3c2Cl)n1 | 93.4
70 | CCCc1cc(C(=O)Nc2cccc(C(C)=O)c2)no1 | 104
71 | CC(C)(C)c1ccc(OCCC(=O)OCC(=O)NC2CCCCC2)cc1 | 80.5
72 | COC(=O)CCC(=O)Nc1sc(Cc2ccccc2)c(C)c1C(N)=O | 93.4

Row | SMILES | viability [%]
73 | COc1ccc(C(CNC(=O)c2cccc(NS(=O)(=O)c3ccc(C)c(F)c3)c2)N2CCCC2)cc1 (centres undefined) | 92
74 | Cc1noc2ncnc(Sc3ccc(Br)cc3)c12 | 72.2
75 | COC(=O)c1ccccc1Sc1ncnc2onc(C)c12 | 87.7
76 | CCOC(=O)CNc1ccc(C(=O)OCC)cc1[N+](=O)[O-] | 95.5
77 | CC(C)c1ccc(N2C(=O)NC(=O)/C(=C/C=C/c3ccco3)C2=O)cc1 | 98
78 | Brc1ccc(CSc2nnc(-c3ccco3)o2)cc1 | 107
79 | CCCc1ccc(OCc2ccc(C(=O)N/N=C/c3cccnc3)o2)cc1 | 96.3
80 | CN1C(=O)NC(=O)/C(=C/c2ccc([N+](=O)[O-])s2)C1=O | 97
81 | Cc1cc(C)n(CC(=O)N/N=C/c2ccc([N+](=O)[O-])s2)n1 | 70.8
82 | NC(=O)c1ccc(N=Cc2ccc([N+](=O)[O-])s2)cc1 | 92.6
83 | O=c1oc(/C=C/c2ccc([N+](=O)[O-])s2)nc2ccccc12 | 99.9
84 | NNC(=O)CNC(=O)C12CC3CC(CC(C3)C1)C2 | 95.4
85 | COc1ccccc1C1=NOC(COC(=O)c2ccc([N+](=O)[O-])cc2)C1 (centres undefined) | 98
86 | COCCNC(=O)c1cc2cc(Cl)cc(Cl)c2oc1=O | 95.2
87 | Cc1cccc(OC(=O)c2sc3ncn(C)c(=O)c3c2C)c1 | 99.5
88 | CCn1c2ccccc2c2cc(CNCc3ccc(OC)cc3OC)ccc21 | 79.5
89 | O=C(COc1ccc(Cl)cc1)OCC(=O)N1CCCc2ccccc21 | 100
90 | CC(C)(C)/C(O)=C/c1nc2ccccc2oc1=O | 89
91 | COc1ccc(NC(=O)c2cnc(SC)nc2)cc1 | 77.2
92 | COc1ccc(NC(=O)CO/N=C2/CCCc3nonc32)c(OC)c1 | 88
93 | CCOC(=O)N1CCC(N2CCCC(C(=O)c3ccc4cc(OC)ccc4c3)C2)CC1 (centres undefined) | 80.3
94 | COc1ccc(C(=O)COC(=O)c2ccc(Cl)nc2)c(OC)c1 | 90.3
95 | O=C(COC(=O)CC1CCCC1)Nc1ccc(OC(F)F)cc1 | 107
96 | CCCCOC(=O)c1ccc(OC(=O)c2cccnc2)cc1 | 85.5

Row | SMILES | viability [%]
97 | Cc1cc(C)cc(OC(=O)c2cccnc2)c1 | 87.5
98 | CCc1cccc(OCCCn2ccnc2)c1 | 99.3
99 | CN1/C(=C\C(=O)COC(=O)C2COc3ccccc3O2)C(C)(C)c2ccccc21 (centres undefined) | 94.6
100 | CN1/C(=C\C(=O)COC(=O)c2ccc([N+](=O)[O-])o2)C(C)(C)c2ccccc21 | 79.5
101 | C=CC(=O)Oc1ccc(N2Cc3ccccc3C2=O)cc1 | 92.8
102 | CC1=NN(C(=O)CCCc2ccccc2)C(O)(C(F)(F)F)C1 (centres undefined) | 104
103 | Cc1ccc(/C(O)=C/c2nc3ccccc3oc2=O)cc1 | 89.3
104 | COc1ccc(OCCCC(=O)Nc2ccc(N3CCOCC3)cc2)cc1 | 102
105 | CN(CC(=O)Nc1ccc(Cl)cc1)C1CCCCC1 | 92.6
106 | CCOCCOC(=O)c1ccc(NC(=O)C2COc3ccccc3O2)cc1 (centres undefined) | 112
107 | CCOC(=O)COc1ccc2c(c1)c(C(C)=O)c(C)n2Cc1ccccc1 | 103
108 | Cc1c(C(=O)N(C)C)sc2nc(-c3ccccn3)[nH]c(=O)c12 | 70.9
109 | Cc1nnc(SCCC(=O)Nc2ccc(Cl)cc2)o1 | 111
110 | Cc1nc2ccc(OC(=O)c3ccccc3)cc2s1 | 101
111 | CCOc1ccc(OCC(=O)Nc2nccs2)cc1 | 96.3
112 | O=C(COc1ccccc1)NNc1nc2ccccc2s1 | 102
113 | CCOc1ccc2nc(/N=C/c3nc(-c4ccccc4)oc3O)sc2c1 | 91
114 | CCCNC(=O)OCC12CC3CC(CC(C3)C1)C2 | 94.7
115 | N=C1/C(=C/c2ccc(OC(=O)c3ccco3)cc2)C(=O)N=C2SC=CN12 | 107
116 | c1ccc(CNCCC(Cc2ccccc2)c2ccco2)cc1 (centres undefined) | 81.8
117 | CC(C)(C)C(=O)/C=C/Nc1ccccc1O | 82
118 | CC(=O)c1ccc(Sc2nnnn2-c2ccccc2)c([N+](=O)[O-])c1 | 75
119 | Cc1cc(C)n(C(=O)c2ccc([N+](=O)[O-])cc2[N+](=O)[O-])n1 | 96.6
